Screens as filed in PubChem BioAssay.
This is one part of a sample in which hits are shown more often than they occur.
KDM5B inhibitor: inhibitors of human KDM5B histone demethylase; Potency, µM (titrated, usually from 57.7 µM), usual class: inhibitors; 220,000 tested, 2.6% active; KDM5B demethylase, FDH-coupled NADH fluorescence (FDH is formaldehyde dehydrogenase); Q9UGL1; active means well fitted inhibition curve with a large enough effect; further: nearly all actives have a fitted effect of over 70% in size
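Coupled FDH/NAD⁺ fluorescence readout. KDM5BΔAP 200 nM final; compound titration, 10 min RT preincubation; substrate mix 12.5 µM H3K4me3, 25 µM 2-OG, 50 µM Fe(II), 100 µM ascorbate, 0.25 mM NAD⁺, 0.25 U/mL FDH; ΔRFU over 30 min.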
Hits are given with their value; 0 = inactive.

SMILES	KDM5B inhibitor
O=C(Cc1ccsc1)Nc1cccc(-c2nnc3n2CCCC3)c1	0
Cc1c(OCC(=O)OC(C)(C)C)ccc2c(-c3ccccc3)cc(=O)oc12	0
CC1CCN(C(=O)Cn2cc(SCc3ccc(C(F)(F)F)cc3)c3ccccc32)CC1	0
c1nc(Sc2ccc3c(c2)OCCCO3)c2ccsc2n1	0
Cc1ccc2nc(Nc3nc(CSc4ncccn4)cc(=O)[nH]3)nc(C)c2c1	0
Nc1ncc(C(=O)N[C@@H]2CC[C@@H](N)C2)c(-c2ccccc2)n1	22µM
CCOC(=O)C(C)N1C(=O)S/C(=C/c2cn(C)c3ccccc23)C1=O (centres undefined)	0
N#CC1CCN(C(=O)c2cc(Br)cn3ccnc23)CC1	40µM
CCCn1c(C)cnc1CC1CCCN(S(=O)(=O)c2cccs2)C1 (centres undefined)	0
CCNc1c(NC(=O)NCCc2ccccc2)c(=O)oc2ccccc12	0
O=C(Nc1ccccc1Br)c1cc2cc(Br)ccc2oc1=O	0
COc1cc(OC)cc(C(=O)N2CCCC3(C2)Nc2cccnc2NC3=NC2CCCC2)c1 (centres undefined)	28.2µM
O=C(CCCc1ccccc1)N1CCC2(CC1)CN(c1ccncn1)CC2CO (centres undefined)	0
CCCOC(=O)c1[nH]c(C)c(C(=O)OC)c1C	0
Clc1ccc(-c2cnc([C@@H]3COCCN3Cc3c[nH]c4ccccc34)[nH]2)s1	0
Cc1cc(C)n(-c2nc3c(c(=O)n(CCN4CCOCC4)c(=O)n3C)n2CCC(C)C)n1	0
C[C@@H](c1ccccc1)N(C)C(=O)c1cc(Cn2cnc3ccccc32)[nH]n1	0
CS(=O)(=O)N(Cc1cccnc1)C1CN(C(=O)c2c[nH]c3ccccc23)C1	0
CCCCCCn1nc(C(=O)NCc2ccc(C(=O)OC)cc2)c2ccccc2c1=O	0
Cc1nc(-c2ccc(F)cc2)n(CC(=O)Nc2ccc(F)c(Cl)c2)c(=O)c1CCO	0
O=C(OCc1ccc(-c2ccccc2)cc1)c1cnccn1	0
CC(=O)N1Cc2ccccc2CC2(CCCCN2CC2CCCC2)C1 (centres undefined)	50µM
COc1ccc(C(=O)NC2CCN(c3cc(-c4cccs4)[nH]n3)CC2)cc1OC	0
N#Cc1cccc(-c2ccnc(N[C@H]3CO[C@H]4[C@@H]3OC[C@@H]4NC(=O)N3CCOCC3)n2)c1	32µM
CN(C)C(=O)COc1ccc(NC(=O)c2nn(C)c(=O)c3ccccc23)cc1	0
SMILES	KDM5B inhibitor
COc1ncc(-c2cc3c(nc2OC)nc(CC2CC2)n3C)cn1	0
COc1ccc(C(=O)NC2CCN(c3cc(-c4cccs4)[nH]n3)CC2)cc1F	0
COc1ccc(-c2nc(Cn3c(-c4ccccc4)nc(C)c(CCO)c3=O)c(C)o2)cc1	0
O=C(Cc1ccccc1F)N1CCCN(c2cc(-c3ccc(Cl)cc3)[nH]n2)CC1	10µM
CCCCCCNc1nc2ccccc2nc1NS(=O)(=O)c1ccc(F)cc1	0
CSCC[C@H](Nc1ncnc2sc3c(c12)CCCC3)C(=O)O	0
Cc1ccc(-c2[nH]ncc2CN2C[C@@H](Oc3ccccc3)C[C@@H]2C(=O)N2CCOCC2)cc1	0
O=C(CCC1CCCO1)NCC1CC1 (centres undefined)	0
CN(Cc1ccccc1)C(=O)c1ccccc1C(=O)OCC(=O)C(C)(C)C	0
CN(Cc1ccccc1)C(=O)c1ccc2c(c1)NC(C)(COc1ccccc1)CO2 (centres undefined)	40µM
Cc1ccc(-c2cc3c(=O)n(CCNC(=O)c4cccc(Cl)c4)ccn3n2)c(C)c1	28.2µM
CC(C)CCn1c(CN2CCN(c3ccccc3F)CC2)nc2c1c(=O)n(C)c(=O)n2C	0
COc1ccc(Cl)cc1C(=O)NCc1nnc2ccc(-c3ccc(Cl)cc3)nn12	0
CN(Cc1cccc(C#N)c1)C(=O)Cc1cccs1	0
CCOCCCNC(=O)C(CC)c1ccccc1 (centres undefined)	0
COc1cc(CC2CC(c3cccc(Cl)c3)=NO2)c(OC)c2c1OCO2 (centres undefined)	0
CCC1(CO)CCCN(Cc2ccc3c4c(cccc24)C(=O)OC3)C1 (centres undefined)	11µM
N=C(N)c1cccc(C(F)(F)F)c1	0
CC(C)c1noc(-c2cn(C3CCCN(C(=O)c4cccc5[nH]ccc45)C3)nn2)n1 (centres undefined)	18µM
COC(=O)c1ccc(COC(=O)c2cc3ccccc3s2)o1	0
O=C(O)CCc1ccc(OC(F)F)cc1	0
Cc1csc(NC(=O)c2nc3c(o2)CCN(Cc2cccc(F)c2)CC3)n1	0
CC1(C)CCCC(C)(C#CCN(Cc2ccccc2)Cc2ccccc2)O1 (centres undefined)	0
CC(C)C(=O)NCCSCc1cccs1	0
COc1ccc(CN(C(=O)c2cc(Cl)cc(Cl)c2)C2CC2)c(OC)c1	0
SMILES	KDM5B inhibitor
CC(C)NC(=O)c1cnn(-c2ccccc2F)c1-n1cccc1	0
Cc1cccc(OCc2nnc(SCc3ccc(Cl)c(Cl)c3)n2C)c1C	0
O=C(O)CCCCCc1ccc(CCCCC(=O)O)s1	0
COc1ccc(C(=O)N2CCCC3(C2)NC(=O)N(Cc2cccc(Cl)c2)C3=O)cc1 (centres undefined)	0
CN(C)C(=O)c1ccnc(-c2nnc3ccc(NCCN4CCOCC4)nn23)c1	35µM
Cc1ccc2nc(NC(=O)C3CC(=O)N(c4n[nH]c5cccc(F)c45)C3)sc2c1 (centres undefined)	0
